# From PubChem BioAssay (NCATS)
# Inconclusive results are not listed. Values without a mark were called inactive. Activity calls are given as the source filed them. The call rests on the fitted dose curve; in most records, active means well fitted inhibition curve with a large enough effect; inconclusive means small, poorly fitted or top-dose-only effect; inactive means no such curve, though single readings can be large or run the other way.
# Assay: Primary qHTS for inhibitors of La Crosse Virus (LACV) - induced cell death in SH-SY5Y cells (AID 1508616);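 further: top concentration of the series differs between compounds; 0% = infected DMSO wells and 100% = uninfected DMSO wells; higher means more rescue of cells from virus-induced death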
# Details: SH-SY5Y LACV cytopathicity rescue, ATP luminescence, 6 d; series mostly up to 9.63 µM; activity change: at the top concentration
# Summary of the method: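 Screening measures cell viability in LACV-infected SH-SY5Y cultures. Compound was added before virus (0.01 MOI), and ATP was detected by luminescence 6 days later.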
Compound,activity change,outcome
S=C(NC1CCCCC1)N1CCC(c2cnc[nH]2)CC1,15.1%,–
COC(=O)[C@@H](N)CCCN=C(N)N[N+](=O)[O-],-8.43%,–
NCCc1c[nH]c2ccccc12,-10.1%,–
CC(=O)NCCc1c[nH]c2ccccc12,-11.7%,–
CC[C@@H](C(N)=O)N1CCCC1=O,-16.4%,–
O=C(N[C@H]1CN2CCC1CC2)c1ccc(Cl)cc1,-6.49%,–
NC(=O)CN1CC(O)CC1=O (stereo not drawn),-5.05%,–
CCCN(CCC)[C@@H]1CCc2ccc(O)cc2C1,9.73%,–
Cc1nccc2c1[nH]c1ccccc12,4.39%,–
C[N+]1(C)C2CCC1CC(OC(=O)C(CO)c1ccccc1)C2 (stereo not drawn),–,inactive
O=C(O)Cc1cnc[nH]1,7.92%,–
C[C@@H]1O[C@H](C[N+](C)(C)C)C[C@H]1O,-5.04%,–
CCCN1CCO[C@@H]2c3cc(O)ccc3OC[C@H]21,–,inactive
CCCCc1ccc(C(=O)O)nc1,-6.87%,–
CC1=NN=C(c2ccc(N)cc2)c2cc3c(cc2C1)OCO3,-2.75%,–
COc1cc(C(O)CN)ccc1O (stereo not drawn),2.91%,–
Clc1cnc(Oc2ccc(Oc3ncc(Cl)cc3Cl)cc2)c(Cl)c1,16.2%,–
O=C1CCCN1CC#CCN1CCCC1,10.9%,–
